According to PubChem BioAssay AID1566 (Sanford-Burnham Center for Chemical Genomics, 2009):
About 1,800 (0.62%) of roughly 290,000 compounds were called active. This is one part of a sample in which actives are shown more often than they occur. A number with no mark means an inactive call. No stated cut-off is given here; in the data, active means inhibition above about 50%; inactive means the rest.

Assay: NOD2 signaling inhibitors, cell-based, luminescence, uHTS, HEK293 (AID 1566)
Settings: HEK293 NOD2/NF-kB luciferase reporter, at 4 µM, active compounds read high

Compound	inhibition
Cc1ccc(OCC(=O)Nc2ccc(O)c(C(=O)O)c2)cc1C	1.5%
COC(C[C@H]1O[C@H]1[C@H](O)[C@H](C)OCc1ccccc1)OC	9.8%
COc1ccc(C(=O)Nc2sc3c(c2C(=O)O)CC(C)(C)OC3)cc1	8.8%
COc1ccc(CC(=O)Nc2ccc3c(c2)CCC3)cc1	13.2%
Cc1cccc(Cn2c(O)c(N=NC(=S)Nc3ccccc3F)c3ccccc32)c1	18.9%
CN1CCN(C(=O)C2CC(=O)N(c3ccc(Cl)cc3)C2)CC1 (configuration not stated)	-8.8%
O=C(CN(Cc1cccs1)C(=O)CNS(=O)(=O)c1ccccc1)NC1CCCC1	9.3%
COc1ccccc1N1CCN(C(=O)C2CCN(S(=O)(=O)c3ccc4c(c3)CC(C)N4C(=O)C3CC3)CC2)CC1 (configuration not stated)	27%
O=c1cc(CSc2nnc(COc3ccc(Cl)cc3)o2)c2ccccc2[nH]1	17.3%
COc1ccccc1NC1=C(C)C(=O)CC1	5.8%
O=c1c2ccccc2cnn1CCOc1cccc(Br)c1	-63.9%
CC1CN(CCOc2ccc(Cl)c(Cl)c2)CC(C)O1 (configuration not stated)	-27.9%
Cc1nc(SCC(=O)N2CCCc3ccccc32)c2oc3ccccc3c2n1	-6.5%
CCN1CCN(CC(=O)N2c3ccccc3Sc3ccccc32)CC1	21.1%
CCCC(C(=O)NC1CCCC1)N(CC1CCCO1)C(=O)c1snc(C(N)=O)c1N (configuration not stated)	-7.3%
S=c1[nH]nc(-c2ccc(Cl)cc2)n1/N=C/c1cccs1	-8.1%
CC(C)(C)N=C1NN=C(c2ccc(Cl)cc2)CS1	-99%
Cc1c(CC(=O)N[C@@H](CCCNC(N)=O)C(=O)O)c(=O)oc2cc3oc4c(c3cc12)CCCC4	14.7%
COc1ccc(-c2nc(-c3ccccn3)no2)cc1	84% (active)
CCOC(=O)c1sc2nc(C)nc(NCc3ccc(Cl)cc3)c2c1C	51.3% (active)
CC(SCc1ccccc1)C(=O)NC1CCCC1 (configuration not stated)	-2.5%
O=C(CNC(=S)N(CCCN1CCOCC1)Cc1cccs1)N1CCCCCC1	-0.9%
Cc1ccc(C)c(OCC(=O)Nc2nc3ccc([N+](=O)[O-])cc3s2)c1	25.2%
COc1ccc(O)c(-c2[nH]ncc2C(=O)c2cccc(C)c2)c1	9.9%
CN(C)c1ccc(C2N(C(=O)N3CCOCC3)CCN2S(=O)(=O)c2ccccc2)cc1 (configuration not stated)	13.1%

Compound	inhibition
CCOc1ccc(/C=C/C(=O)Nc2ccc3[nH]c(=O)[nH]c3c2)cc1	6.2%
COc1ccc(CCNc2oc(Cc3ccccc3)nc2C#N)cc1OC	36.6%
Cc1cccc(Oc2ccc(N)cc2)c1	-4%
O=S(=O)(Nc1cccc(-c2cn3cccnc3n2)c1)c1ccc(F)cc1	0.9%
CCOC(=O)c1ccc(NC(=O)c2ccc(NC(=O)C3CCCO3)cc2)cc1 (configuration not stated)	51.3% (active)
O=C(c1cnccn1)N1CCc2c([nH]c3ccccc23)C1c1cccc(Cl)c1 (configuration not stated)	-198%
COc1cccc(OCCn2c(C)c(/C=N/n3cnnc3)c3ccccc32)c1	10.9%
CC1CCCCN1C(=O)c1ccc(C(=O)N2CCCCC2C)cc1 (configuration not stated)	5%
CCOc1ccccc1C(=O)OCC(=O)NCCNC(=O)COC(=O)c1ccccc1OCC	-4.3%
Cc1cc(C(=O)COC(=O)c2ccc[nH]c2=O)c(C)n1-c1ccc(F)cc1	-12.8%
C=CCn1c(C)cc(C(=O)COc2ccc(S(=O)(=O)N3CCCC3)cc2[N+](=O)[O-])c1C	-1.6%
Oc1ccc2ccccc2c1/C=N/c1nccs1	-2.7%
Cc1ccc(-n2c(-c3ccccc3)c[n+]3c2CCc2ccccc2-3)c(C)c1	56.2% (active)
Cc1ccc(C(=O)CSc2ncnc3sc4c(c23)CCCC4)cc1	30.2%
CCO[C@@H]1OC(C(=O)NCc2ccccc2)=C[C@H](c2ccc(Br)cc2)[C@H]1CCCO	-1.4%
CCCCn1c(N)c(N(CC(C)C)C(=O)c2cccc(S(=O)(=O)N3CCCCCC3)c2)c(=O)[nH]c1=O	0.1%
CCOc1ccc(-c2nc3n(c(=O)c2C#N)CCS3)cc1	-0.8%
CCn1c(SCC(=O)N2CCc3ccccc3C2)nc2sc(C)c(C)c2c1=O	17.7%
O=C(O)COc1ccccc1/C=N/NC(=O)CSc1nc2ccccc2s1	-0.7%
O=C(COc1ccccc1)Nc1ccccc1NS(=O)(=O)c1cccs1	11.6%
O=C(C1=C(O)C(=O)N(c2nccs2)C1c1ccccc1)c1cc2ccccc2o1 (configuration not stated)	-20.5%
CCS(=O)(=O)N1CCN(C(=O)c2cccc(OC)c2)CC1	14.1%
Cc1n(Cc2ccccc2)c2ccccc2[n+]1Cc1ccccc1	22%
O=C1CCCN1CCCNS(=O)(=O)c1ccc(Br)cc1	6.2%
O=C(N/N=C/c1ccccc1O)NC12CC3CC(CC(C3)C1)C2	-29.5%

Compound	inhibition
c1ccc(CNc2ncnc3sccc23)cc1	44.5%
O=C(NC1CCCCC1)C1CN(S(=O)(=O)c2ccccc2)CCN1S(=O)(=O)c1ccccc1 (configuration not stated)	20.9%
CCOc1ccc(-c2nc(CSCC(=O)NCc3ccco3)c(C)o2)cc1	9.4%
C=CCn1c(O)c(C=Nc2ccc(CN3CCCCC3)cc2)c(=O)[nH]c1=S	25.5%
COc1cccc(CNC(=O)CCNC(=O)C2CCN(S(=O)(=O)c3ccc(F)cc3)CC2)c1	9%
S=C(Nc1cc(Cl)ccc1Cl)Nn1cnnc1	16.1%
CN(C(=O)Cn1nnc2ccccc2c1=O)C1CCCCC1	6.8%
O=C(c1ccccc1)N1CCN(CC(O)COc2cccc3ccccc23)CC1 (configuration not stated)	-10%
c1ccc(-c2ccccc2OCCCN2CCOCC2)cc1	-29.3%
CC(=O)Nc1c(-c2ccc(F)cc2)nc2ccccn12	-10.8%
O=C(Nc1ccccc1)c1cccc(N2C(=O)C3C4C=CC(C5CC45)C3C2=O)c1 (configuration not stated)	31.7%
CCCCN=C1NN=C(c2ccc3c(c2)OCCO3)CS1	-57.3%
Cc1ncc(CO)c(/C=N/N=C/c2ccccc2O)c1O	-28%
COc1ccc(-n2c(-c3ccc(Br)cc3)c[n+]3c2CCc2ccccc2-3)cc1	31.4%
COc1ccccc1C(C)NCC(=O)Nc1c(F)cccc1F (configuration not stated)	5.5%
COc1ccc(CCNC(=O)Nc2cccc([N+](=O)[O-])c2)cc1	79.5% (active)
O=C(c1ccco1)N1CCCC(c2nc3c(nnn3Cc3c(Cl)cccc3Cl)c(=O)[nH]2)C1 (configuration not stated)	-43.2%
CSc1nc(N)c2c(C)c(C)sc2n1	-1.2%
Nc1nc(-c2cccs2)c(CC(=O)O)s1	4.5%
Cc1ccc(NC(=O)C(C)Sc2n[nH]c(CNc3ccccc3)n2)cc1 (configuration not stated)	3.6%
C=CCc1ccccc1OCC(=O)O	-5.4%
COc1ccc(NC(=O)c2cc([N+](=O)[O-])ccc2N2CCCCC2)cc1	-14.3%
Cc1ccccc1NC(=O)N1CCCC(c2nc(-c3ccc(C(C)C)cc3)no2)C1 (configuration not stated)	72.9% (active)
OCCC1CN(Cc2cccn2-c2ccccn2)CCN1C1CCCCC1 (configuration not stated)	-19.4%
CC(C)N=c1scc(-c2cccs2)n1/N=C/c1ccc(O)c(O)c1O	-1.3%

Compound	inhibition
Cn1c(Oc2ccc(Cl)cc2)c(C=O)c2ccccc21	48.5%
COC(=O)N1C(=O)[C@](c2ccsc2)(C(C)C)N1C(=O)OC	32.8%
O=C(N/N=C/c1ccco1)c1cccc(NC(=O)c2cccc(Cl)c2)c1	12.2%
Cc1ccc(-c2nc(-c3ccccn3)no2)cc1Cl	47.8%
CCOc1ccccc1/C=N/Nc1ccccc1[N+](=O)[O-]	-58%
CCOC(=O)c1c(NC(=O)CSc2n[nH]c(-c3ccco3)n2)sc(C)c1C	11.6%
Cc1cc(/C=C2\Cc3ccccc3C2=O)c(C)n1-c1ccccc1	59.1% (active)
O=C(NC(Cc1ccc2c(c1)OCO2)C(=O)NC(Cc1ccccc1)C(=O)O)c1ccccc1 (configuration not stated)	0%
CC1(C)N=C(N)N=C(N)N1c1ccc(Oc2ccc(Cl)cc2)c(Cl)c1	58.7% (active)
CCCCN1C=CC(=C2C(=O)c3ccccc3C2=O)C=C1	79.8% (active)
COc1ccc(N2CC(C(=O)N3CCN(c4ccccc4OC)CC3)CC2=O)cc1 (configuration not stated)	12.7%
Cc1cc(C2=NNC(=Nc3ccccc3)SC2)c(C)n1C	-60.1%
COc1ccc(-c2cc(=O)oc3cc(OCC(C)=O)ccc23)cc1	-11.8%
C=CCn1c(C)cc(C2=NNC(=Nc3ccc(C)cc3)SC2)c1C	3%
O=C(N/N=C/c1ccc([N+](=O)[O-])o1)C1CCCC1	60.2% (active)
CS(=O)(=O)c1cc([N+](=O)[O-])c(Sc2nc3ccccc3[nH]2)c([N+](=O)[O-])c1	4.3%
Cc1cnnn1-c1cccc([N+](=O)[O-])c1	-9.2%
O=S(=O)(c1ccc(F)cc1)N1CCN(Cc2ccccn2)CC1	8.3%
COc1ccc(CCNC(=O)c2ccc3ccccc3n2)cc1OC	6.9%
N/C(=N\OC(=O)c1ccccc1)c1ccccn1	-52.6%
Cc1cc(C2=NNC(=NC3CC3)SC2)c(C)n1-c1ccccc1	90.5% (active)
CCN1CCN(C2=C(NS(=O)(=O)c3ccc(C)cc3)C(=O)c3ccccc3C2=O)CC1	38%
